# Results reported in the supplement of paper PMC11219838.
# Unmarked numbers belong to inactive results.
# Columns and labels:
# Details in all cases: 60 µM; 5 days; temperature: 20 °C
# [1] = tested on: Meloidogyne hapla J2; test: proportion of mobile M. hapla J2 relative to DMSO control (fraction of DMSO control); higher = more viable, less nematicidal, active = 0.7 or less
# How it was run: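 About 25 M. hapla J2 were placed in each well of a 96-well plate in distilled water, and compound was pinned in to a final 60 µM with 0.6% v/v DMSO. The sealed plates were shaken at 200 rpm at 20 °C for 5 days, after which 2 µL of 1 M NaOH went into each well. Mobility was then scored under the microscope and divided by the mean value from DMSO-only wells on the same plate. Each plate held eight such DMSO wells, and two biological replicates were averaged.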
# [2] = tested on: Caenorhabditis elegans dauer (daf-2(e1370)); test: proportion of mobile C. elegans dauer larvae relative to DMSO control (fraction of DMSO control); higher = more viable, less nematicidal, active = 0.63 or less; extreme values may be limits of the assay
# How it was run: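 Compound was added by pinning to 60 µM final, giving 0.6% v/v DMSO, in 96-well plates containing about 20 C. elegans dauers per well in liquid NGM. These dauers came from synchronized larvae held on MYOB plates with E. coli OP50 for 48 h at 25 °C. Plates were sealed and shaken at 200 rpm at 20 °C for 5 days. Under a dissection microscope, the proportion of mobile worms was scored relative to DMSO wells, and two biological replicates were averaged.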
# [3] = tested on: Ditylenchus dipsaci; test: proportion of mobile D. dipsaci (mixed stage) relative to DMSO control (fraction of DMSO control); higher = more viable, less nematicidal, active = 0.86 or less; extreme values may be limits of the assay
# How it was run: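 Ditylenchus dipsaci nematodes were cultured on pea plants in Gamborg B-5 agar, then extracted into water through a filter funnel, and roughly 20 worms in distilled water were placed in each well of a 96-well plate. Compound was pinned in to a final concentration of 60 µM (0.6% v/v DMSO), and the sealed plates were shaken at 200 rpm for 5 days at 20 °C. Mobile worms were counted under the microscope after 2 µL of 1 M NaOH was added. Mobility is given relative to DMSO controls as the mean of two biological replicates.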
SMILES,proportion of mobile M. hapla J2 [1],proportion of mobile C. elegans dauer larvae [2],proportion of mobile D. dipsaci [3]
Brc1ccc(CSc2nnc(-c3cccnc3)o2)cc1,0.911,1,1
COc1ccc(-c2nnc(SCC(=O)OCc3ccccc3)o2)cc1,0.953,1,1
CCc1ccc(OCc2nc(-c3cccc(OC)c3)no2)cc1,0.74,1,1
O=C(CSc1nnc(-c2ccco2)o1)NC1CCCCC1,0.824,1,1
O=C(CSc1nnc(-c2ccc(Br)cc2)o1)OCc1ccccc1,1.02,1,1
Cc1cc(OCc2nc(-c3ccccn3)no2)ccc1Br,0.937,1,1
Cc1ccc(CSc2nnc(-c3ccco3)o2)cc1,0.628 (active),0.167 (active),1
Cc1cccc(-c2noc(-c3ccccc3Br)n2)c1,0.99,1,1
COc1cccc(-c2nc(-c3ccc(Cl)cc3)no2)c1,1.04,1,1
O=C(Nc1ccccc1-c1nc(-c2ccncc2)no1)c1ccc(Cl)cc1,0.909,1,1
Cc1ccccc1OCc1nc(-c2ccc(NC(=O)c3ccc(Br)o3)cc2)no1,0.726,1,1
Brc1ccc(-c2noc(COc3ccc4c(c3)OCO4)n2)cc1,1.06,1,1
Cc1cccc(-c2noc(-c3ccc(C)cc3Cl)n2)c1,0.964,1,1
O=C(CSc1nnc(-c2ccc(Br)cc2)o1)Nc1ccc2ccccc2c1,0.866,1,1
Cc1cc(OCc2nc(-c3cccnc3)no2)ccc1Cl,0.942,1,1
Clc1cccc(-c2nc(-c3cccnc3)no2)c1,0.312 (active),1,1
CCOc1nc(-c2ccccc2)ccc1-c1noc(CC)n1,0.998,1,1
